Values joined by “and” are separate entries in the source; they are usually repeats but may differ in a detail not shown here. Equal entries are not always repeated. Some compounds were tested as several samples or in several runs, with calls that do not always agree. Active and inactive are the calls of the source. How the source made its calls: active means hit-call score of the fitted dose curve at least 0.9, where 1 is the maximum; inactive means score below 0.9.
Tests used:
Details in all cases: primary human lung fibroblasts
[1] = read-out: Interleukin-8 (IL8), CXCL8 (gene 3576); assay: BSK_MyoF_IL8: BioMAP Diversity Plus: MyoF Assay for Interleukin-8 (IL8) Biomarker Activity (AID 2284261)
Outline: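 IL-8 levels were measured by ELISA in human lung fibroblasts harvested 24 h after compound addition. Responses were analysed as gain of signal over the DMSO baseline.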

[2] = read-out: Decorin, DCN (gene 1634); assay: BSK_MyoF_Decorin: BioMAP Diversity Plus: MyoF Assay for Decorin Biomarker Activity (AID 2284265)
Outline: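 Compound is added to lung fibroblast cultures; cells incubate 24 h; decorin is then measured by ELISA; the response is analysed upward against DMSO controls.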

[3] = BSK_MyoF_SRB: Viability Assessment in the BioMAP Diversity Plus: MyoF Assay (AID 2284267);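 further: total protein by SRB absorbance in parallel cultures as cytotoxicity measure; cells assessed 24 h after compound addition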
Outline: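 Cytotoxicity read-out: after 10% TCA fixation, parallel human lung fibroblast cultures were stained with 0.1% SRB at 24 h post-dosing and read at 560 nm; DMSO served as baseline.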

[4] = read-out: Matrix Metallopeptidase 1 (MMP1), MMP1 (gene 4312); assay: BSK_MyoF_MMP1: BioMAP Diversity Plus: MyoF Assay for Matrix Metallopeptidase 1 (MMP1) Biomarker Activity (AID 2284268)
Outline: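 Lung fibroblast cultures were dosed with test chemicals and, after 24 h, MMP1 levels were measured by ELISA; responses were referenced to DMSO and analysed for increases.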

[5] = read-out: TIMP metallopeptidase inhibitor 1 (TIMP1), TIMP1 (gene 7076); assay: BSK_MyoF_TIMP1: BioMAP Diversity Plus: MyoF Assay for TIMP metallopeptidase inhibitor 1 (TIMP1) Biomarker Activity (AID 2284269)
Outline: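 ELISA read-out of TIMP-1 from primary human lung fibroblast cultures 24 h after compound dosing; gain of signal relative to DMSO vehicle baseline defines activity.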

| Structure (SMILES) | outcome [1] | outcome [2] | outcome [3] | outcome [4] | outcome [5] | AC50 [1] | AC50 [4] | AC50 [3] | AC50 [2] |
| --- | --- | --- | --- | --- | --- | --- | --- | --- | --- |
| O=C1CCCCCCCCCCC1 | inactive | inactive | inactive | inactive | inactive |  |  |  |  |
| C=C(C)C(=O)OCCCCCCCCCCCC | inactive | inactive | inactive | inactive | inactive |  |  |  |  |
| COc1ccc(C(=O)/C(Br)=C\C(=O)O)cc1 | inactive | inactive | inactive |  | inactive | 3.97 µM (active) | 16.1 µM (active) and 20 µM (active) |  |  |
| CC1=CC=C(C(C)C)CC1 | inactive | inactive | inactive | inactive | inactive |  |  |  |  |
| C=CC(=O)NCOCCCC | inactive | inactive | inactive | inactive | inactive |  |  |  |  |
| CCc1cccc(C)c1N(C(=O)CS(=O)(=O)O)C(C)COC (stereo not given) | inactive | inactive | inactive | inactive | inactive |  |  |  |  |
| CC1(C)CC(O)CC(C)(C)N1[O] | inactive | inactive | inactive | inactive | inactive |  |  |  |  |
| CCOC(=O)C1=NN(c2ccc(Cl)cc2Cl)C(C)(C(=O)OCC)C1 (stereo not given) | inactive | inactive | inactive | inactive | inactive |  |  |  |  |
| c1ccc2c(c1)[nH]c1ccccc12 | inactive | inactive | inactive | inactive | inactive |  |  |  |  |
| Clc1cc(Cl)c(Cl)c(Cl)c1Cl | inactive | inactive |  |  | inactive |  | 23.2 µM (active) | 20 µM (active) |  |
| CC=C(C)C=CC=C(C)C | inactive | inactive | inactive | inactive | inactive |  |  |  |  |
| CC(C)[N+](C)(CCOC(=O)C1c2ccccc2Oc2ccccc21)C(C)C | inactive | inactive | inactive | inactive | inactive |  |  |  |  |
| CCNc1nc(NC(C)(C)C)nc(OC)n1 | inactive | inactive | inactive | inactive | inactive |  |  |  |  |
| C=CC(=O)OCCCCCCCC(C)C | inactive | inactive | inactive | inactive | inactive |  |  |  |  |
| C=CC(=O)OCC(C)OCC(C)OCC(C)OC(=O)C=C (stereo not given) | inactive |  |  |  |  |  | 35.1 µM (active) | 33.2 µM (active) | 20 µM (active) |

From PubChem BioAssay (EPA / NIEHS)
